# Experimental data from PubChem BioAssay (NCATS).
# Values joined by “and” are separate entries in the source; they are usually repeats but may differ in a detail not shown here. Equal values may be shown once. Records with an inconclusive call do not appear. Where a call stands in place of a potency, no number is given. Values without a mark were called inactive. Active and inactive are the calls of the source. The call rests on the fitted dose curve; in most records, active means well fitted curve in the direction sought with a large enough effect; inconclusive means small, poorly fitted or top-dose-only effect, or another doubt; inactive means no such curve, though single readings can be large; an effect the other way counts as inactive or inconclusive.
# Columns and labels:
# [1] = molecular target: Cytochrome P450 3A7 (Homo sapiens) (UniProt P24462); assay: Cytochrome P450 family 3 subfamily A member 7 (CYP3A7) small molecule antagonists: luciferase biochemical qHTS assay (AID 1963596); details: P450-Glo CYP3A7 enzyme luminescence, 1 h; series mostly up to 57.4 µM; further: nearly all actives have a fitted effect of over 40% in size
# Chain of Cytochrome P450 3A7 (Homo sapiens) (P24462 whole entry, looked up): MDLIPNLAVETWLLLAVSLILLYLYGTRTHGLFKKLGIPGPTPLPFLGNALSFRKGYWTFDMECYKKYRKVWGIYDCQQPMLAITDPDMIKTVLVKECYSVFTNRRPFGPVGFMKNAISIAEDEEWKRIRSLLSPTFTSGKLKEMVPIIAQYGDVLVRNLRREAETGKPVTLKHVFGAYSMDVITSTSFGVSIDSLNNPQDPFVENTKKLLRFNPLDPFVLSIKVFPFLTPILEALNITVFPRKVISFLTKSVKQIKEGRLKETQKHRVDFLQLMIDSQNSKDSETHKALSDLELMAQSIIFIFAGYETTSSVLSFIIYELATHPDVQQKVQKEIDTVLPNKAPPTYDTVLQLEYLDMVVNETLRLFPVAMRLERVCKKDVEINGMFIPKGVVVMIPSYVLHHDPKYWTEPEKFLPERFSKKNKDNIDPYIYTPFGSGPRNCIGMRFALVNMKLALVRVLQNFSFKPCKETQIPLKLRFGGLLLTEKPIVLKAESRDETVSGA
# How it was run: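 Luminescence read-out (relative luminescence units) after 20 min with detection reagent, which stops the reaction. Enzyme, proluciferin substrate and compound preincubated 10 min, RT; NADPH regeneration system then started 1 h reaction. Ketoconazole as positive control.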
# [2] = Cellular viability qHTS for adrenocortical cancer (ACC) cell line SW-13 (AID 1963989); details: SW-13 ACC cells viability, CellTiter-Glo, 48 h; activity (max response): stronger effect = lower value; further: nearly all actives have a fitted effect of over 65% in size; further: potency means the concentration at half of the fitted maximal effect;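 on activity (max response): cells grown in serum-free medium with ITS supplement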
# How it was run: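 Compound titrations (up to 46 uM final, in DMSO) were applied to SW-13 cells for 48 h at 37C/5% CO2. Reading used CellTiter-Glo after 20 min at room temperature; fitted curves yielded IC50 and efficacy.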
# [3] = Cellular viability qHTS for adrenocortical cancer (ACC) cell line NCI-H295R (AID 1963990); details: CellTiter-Glo ATP luminescence, 48 h; series mostly up to 46.1 µM; further: nearly all actives have a fitted effect of over 60% in size; further: potency means the concentration at half of the fitted maximal effect
# How it was run: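 Readout: CellTiter-Glo luminescence, 20 min RT. Exposure: 48 h, 37C/5% CO2. Cells: NCI-H295R, ITS-DMEM serum-free. Range: up to 46 uM. Analysis: 4PL fit, IC50 plus efficacy.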
# [4] = Viability qHTS for spleen associated tyrosine kinase inhibitor (SYKi) naive MV4-11 cells (AID 1963823); details: MV4-11 AML viability, CellTiter-Glo luminescence, 72 h; series mostly up to 45 µM; further: nearly all actives have a fitted effect of over 40% in size; further: potency means the concentration at half of the fitted maximal effect
# How it was run: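 CellTiter-Glo luminescence, 10 min room-temperature incubation, gave viability. Cells: naive MV4-11 (500/well), treated 72 hr at 37 C, 5% CO2.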
compound,measurement,setting,value
O=C(O)CCc1nc2ccccc2[nH]1,Potency,[1],inactive
same,activity (max response),[2],0.871%
same,Potency,[3],inactive
O=c1[nH]c(=O)n([C@H]2O[C@H](CO)[C@@H](O)[C@@H]2O)cc1/C=C\Br,Potency,[1],inactive
same,activity (max response),[2],-3.87%
same,Potency,[3],inactive
O=c1[nH]c(=O)n([C@H]2C[C@H](O)[C@@H](CO)O2)cc1I,Potency,[1],inactive
same,activity (max response),[2],-5.04% and -11.6%
same,Potency,[3],inactive
CNC(=O)Oc1ccc2c(c1)[C@]1(C)CCN(C)[C@@H]1N2C,Potency,[1],inactive
same,activity (max response),[2],16.2%
same,Potency,[3],inactive
Cc1cc(=O)n(-c2ccccc2)n1C,Potency,[1],inactive
same,activity (max response),[2],4.16%
same,Potency,[3],inactive
O=C(O)c1[nH]n(-c2ccc(S(=O)(=O)O)cc2)c(=O)c1N=Nc1ccc(S(=O)(=O)O)cc1,Potency,[1],inactive
same,activity (max response),[2],6.82%
same,Potency,[3],inactive
CCCCC(O)/C=C(C)/C=C/C=C/C(=O)N1CCCC1=O (centres undefined),Potency,[1],inactive
same,activity (max response),[2],10.5%
same,Potency,[3],inactive
CC(N)CCCC(C)(C)O (centres undefined),Potency,[1],inactive
same,activity (max response),[2],18.8%
same,Potency,[3],inactive
Nc1ccn([C@@H]2O[C@H](CO)[C@@H](O)C2(F)F)c(=O)n1,Potency,[1],inactive
same,activity (max response),[2],-35% and -42.2%
same,Potency,[3],2.06 µM (active) and 794 nM (active)
COc1ccccc1OCC1CNC(=O)O1 (centres undefined),Potency,[1],inactive
same,activity (max response),[2],12.9%
same,Potency,[3],inactive
CN(C)C(=O)Nc1ccc(Cl)c(Cl)c1,Potency,[1],inactive
same,activity (max response),[2],-2.09%
same,Potency,[3],inactive
CC(C)(Oc1ccc(Cl)cc1)C(=O)O,Potency,[1],inactive
same,activity (max response),[2],-3.02%
same,Potency,[3],inactive
O=C(CCCCC(=O)Nc1c(I)cc(I)c(C(=O)O)c1I)Nc1c(I)cc(I)c(C(=O)O)c1I,Potency,[1],inactive
same,activity (max response),[2],10.3%
same,Potency,[3],inactive
Nc1ncnc(Nc2ccccc2)n1,Potency,[1],inactive
same,activity (max response),[2],3.3%
same,Potency,[3],inactive
CCN(CC)CC(=O)Nc1c(C)cccc1C(=O)OC,Potency,[1],inactive
same,activity (max response),[2],-5.08%
same,Potency,[3],inactive
CC(=O)N[C@H]1[C@H]([C@H](O)[C@H](O)CO)OC(C(=O)O)=C[C@@H]1N=C(N)N,Potency,[1],inactive
same,activity (max response),[2],-7.79%
same,Potency,[3],inactive
Cc1ccc(C(=O)C(C)CN2CCCCC2)cc1 (centres undefined),Potency,[1],inactive
same,activity (max response),[2],-5.23%
same,Potency,[3],inactive
NCCS,Potency,[1],inactive
same,activity (max response),[2],16.9%
same,Potency,[3],inactive
CC(=O)OCC(=O)[C@@]1(OC(C)=O)[C@@H](C)C[C@H]2[C@@H]3C[C@H](F)C4=CC(=O)C=C[C@]4(C)[C@@]3(F)[C@@H](O)C[C@@]21C,Potency,[1],inactive
same,activity (max response),[2],3.57%
same,Potency,[3],inactive
OC[C@H]1O[C@@H](Oc2ccc(O)cc2)[C@H](O)[C@@H](O)[C@@H]1O,Potency,[1],inactive
same,activity (max response),[2],-0.0454%
same,Potency,[3],inactive
CC(C)C(=O)Nc1cccc(C(F)(F)F)c1,Potency,[1],inactive
same,activity (max response),[2],14.2%
same,Potency,[3],inactive
NC(=O)NC(=O)Cc1ccccc1,Potency,[1],inactive
same,activity (max response),[2],-0.635%
same,Potency,[3],inactive
Cc1nc(N)nc(N)c1-c1ccc(Cl)c(Cl)c1,Potency,[1],inactive
same,Potency,[2],231 nM (active)
same,Potency,[3],0.13 µM (active)
Fc1ccc(C(c2ccc(F)cc2)N2CCNCC2)cc1,Potency,[1],inactive
same,activity (max response),[2],4.07%
same,Potency,[3],inactive
CN(C)C(=O)CNC(=O)Cc1ccccc1,Potency,[1],inactive
same,activity (max response),[2],-6.74%
same,Potency,[3],inactive
Oc1c(Br)cc(Br)c2cccnc12,Potency,[1],inactive
same,Potency,[2],4610 nM (active)
same,Potency,[3],1.64 µM (active)
CN1C(=O)c2ccccc2C1=O,Potency,[1],inactive
same,activity (max response),[2],-9.75%
same,Potency,[3],inactive
CC(=O)OCC(=O)NCCCOc1cccc(CN2CCCCC2)c1,Potency,[1],inactive
same,activity (max response),[2],3.89%
same,Potency,[3],inactive
CCN1CC(CCN2CCOCC2)C(c2ccccc2)(c2ccccc2)C1=O (centres undefined),Potency,[1],inactive
same,activity (max response),[2],1.41%
same,Potency,[3],inactive
Cc1ccc(NC(=O)N2CCN(c3nc(N)nc4sc(-c5cccnc5)nc34)CC2)cc1,Potency,[4],13 nM (active)
C=C1C[C@]23C[C@H]1CC[C@H]2[C@@]12CC[C@H](O)[C@@](C)(C(=O)O1)[C@H]2[C@@H]3C(=O)O,Potency,[4],inactive
Cl/C(=C\n1cncn1)c1ccc(Cl)cc1Cl,Potency,[1],inactive
same,Potency,[3],inactive
C[C@@H]1O[C@@H](O[C@H]2[C@H](O[C@H]3[C@H](O[C@H]4CC[C@@]5(C)C(CC[C@]6(C)C5CC=C5[C@@H]7CC(C)(C)CC[C@]7(C(=O)O[C@@H]7O[C@H](CO)[C@@H](O[C@@H]8O[C@@H](C)[C@H](O)[C@@H](O)[C@H]8O)[C@H](O)[C@H]7O)CC[C@]56C)C4(C)C)OC[C@H](O)[C@@H]3O)O[C@H](CO)[C@@H](O)[C@@H]2O)[C@H](O)[C@H](O)[C@H]1O (some centres undefined),viability (% of control),[4],3.73% [at 9.25 µM]
C[C@@H]1CC[C@]2(C(=O)O)CC[C@]3(C)C(=CCC4[C@]5(C)C(CC[C@]43C)C(C)(C)[C@@H](O)[C@H](O)[C@@H]5O)C2[C@]1(C)O (some centres undefined),Potency,[4],inactive
CO[C@@]1(NC(=O)Cc2cccs2)C(=O)N2C(C(=O)O)=C(COC(N)=O)CS[C@@H]21,Potency,[1],inactive
same,Potency,[3],inactive
O=C1OCc2cc3cccc(O[C@@H]4O[C@H](CO)[C@@H](O)[C@H](O)[C@H]4O)c3c(O)c21,Potency,[4],inactive
CC[C@H]1CN(c2nc(N)c(C(N)=O)nc2Cl)CCN1C1CCN(Cc2ccc(Cl)cc2)CC1,Potency,[4],inactive
C=CC1(C)CC(OC(=O)C(=C)C(O)COC(C)=O)C(C(=C)C(=O)OC)C(O)C1C(=C)CO (centres undefined),Potency,[4],8930 nM (active)
COC(=O)c1cc(OC)cc(OC)c1C(=O)c1c(OC)cc2c(c1O)C1CCCC(C)(O2)O1 (centres undefined),Potency,[4],inactive
CC1=C2C(=O)C=C(CO)C2[C@H]2OC(=O)[C@H](C)[C@@H]2[C@@H](OC(=O)Cc2ccc(O)cc2)C1 (some centres undefined),Potency,[4],inactive
CC(=O)c1cc2ccccc2s1,Potency,[1],inactive
same,Potency,[3],inactive
O=S(=O)(O)c1ccc(Nc2ncnc3c2ncn3[C@@H]2O[C@H](CO)[C@@H](O)[C@H]2O)cc1,Potency,[4],inactive
O=C(O)c1cc(O[C@@H]2O[C@H](CO[C@@H]3OC[C@@H](O)[C@H](O)[C@H]3O)[C@@H](O)[C@H](O)[C@H]2O)c2ccccc2c1O,Potency,[4],inactive
Oc1c(I)cc(Cl)c2cccnc12,Potency,[1],inactive
same,Potency,[3],14.6 µM (active)
COC1=Cc2c(nc3n(c2=O)C(C)C(=O)NC3(O)C(C)C)OC=C1 (centres undefined),Potency,[4],inactive
Cc1cc(O[C@@H]2O[C@H](COC(=O)CC(=O)O)[C@@H](O)[C@H](O)[C@H]2O)c(C(C)C)cc1O,Potency,[4],inactive
C=C1CC[C@@]2(OC1)O[C@H]1CC3C4CC=C5C[C@@H](O[C@@H]6O[C@@H](C)[C@H](O)[C@@H](O)[C@H]6O)C[C@@H](O[C@@H]6O[C@H](C)[C@H](O)[C@H](O)[C@H]6O[C@@H]6O[C@@H](C)[C@H](O)[C@@H](O)[C@H]6O)[C@]5(C)C4CC[C@]3(C)[C@H]1[C@@H]2C (some centres undefined),viability (% of control),[4],70.4% [at 9.25 µM]
CC1(C(=O)O)CCCC2(C)C3CCC4CC3(CCC12)CC4C(=O)O (centres undefined),Potency,[4],inactive
O=C(CCCCCCC(=O)Nc1ccc(C2OC(CSc3nc(-c4ccccc4)c(-c4ccccc4)o3)CC(c3ccc(CO)cc3)O2)cc1)NO (centres undefined),Potency,[4],7310 nM (active)
C[C@@H](O)[C@H]1C(=O)N2C(C(=O)O)=C(SCCN=CN)C[C@H]12,Potency,[1],inactive
same,Potency,[3],inactive
O=C(O)C(Cc1ccccc1)NC(=O)C1CCCN1 (centres undefined),Potency,[4],inactive
COC(=O)c1c(CC=C(C)C)c(OC2OC(CO)C(O)C(O)C2O)c2ccccc2c1OC1OC(CO)C(O)C(O)C1O (centres undefined),Potency,[4],inactive
CC(C)(C)c1ccc(C(=O)CCCCl)cc1,Potency,[1],inactive
same,Potency,[3],inactive
CCCCCCOC(=O)/N=C(\N)c1ccc(NCc2nc3cc(C(=O)N(CCC(=O)OCC)c4ccccn4)ccc3n2C)cc1,Potency,[4],1300 nM (active)
CC(C)N=C(N)/N=C(\N)Nc1ccc(Cl)cc1,Potency,[1],inactive
same,Potency,[3],inactive
C=CC1C(OC2OC(CO)C(O)C(O)C2O)OC=C2C(=O)N3C(C(=O)O)Cc4c([nH]c5ccccc45)C3CC21 (centres undefined),Potency,[4],inactive
CC1(C)S[C@@H]2[C@H](NC(=O)[C@H](NC(=O)N3CCN(S(C)(=O)=O)C3=O)c3ccccc3)C(=O)N2[C@H]1C(=O)O,Potency,[4],inactive
Cc1ccccc1N1CCN(S(=O)(=O)C[C@]23CC[C@H](C[C@@H]2NC(=O)[C@@H](N)CCS(C)(=O)=O)C3(C)C)CC1,Potency,[4],inactive
C=C1CCC2(C(=O)OC3OC(CO)C(O)C(O)C3O)CCC3(C)C(=CCC4C5(C)CCC(OC6OC(CO)C(OC7OC(C)C(O)C(O)C7O)C(OC7OCC(O)C(O)C7O)C6O)C(C)(C)C5CCC43C)C2C1 (centres undefined),viability (% of control),[4],89.9% [at 9.25 µM]
CC1OC(OC2C(OC(=O)[C@]34CCC(C)(C)C[C@H]3C3=CCC5[C@@]6(C)CC[C@H](OC7OC(C(=O)O)C(O)C(O)C7O)C(C)(C)C6CC[C@@]5(C)[C@]3(C)CC4O)OC(CO)C2O)C(O)C(O)C1OC1OCC(O)C(O)C1O (some centres undefined),viability (% of control),[4],70.8% [at 9.25 µM]
COc1cc2c(cc1O)C1(Cc3ccc4c(c3C1=O)OCO4)N(C)CC2 (centres undefined),Potency,[4],inactive
CNCCC(Oc1ccc(C(F)(F)F)cc1)c1ccccc1 (centres undefined),Potency,[4],18800 nM (active)
O=C(NCCN1CCCC1)c1cc(-c2ccc(CN3CCOCC3)cc2)nc2ccc(F)cc12,Potency,[4],inactive
CCC(CC)C(=O)Nc1sc2c(c1C#N)CCC(C(C)(C)CC)C2 (centres undefined),Potency,[4],2060 nM (active)
COC(=O)c1ccc(N2CCN(C)CC2)c(NC(=O)c2cccc(OC)c2)c1,Potency,[4],inactive
CC(=O)OC1CC(C(C)(C)O)OC2CCC3(C)OC4=C(C(=O)C=C5C(C)C(OC(C)=O)C6(C)C(C)OC546)C(O)C3C12C (centres undefined),Potency,[4],inactive
CC1=C(C(=O)O)/C(=C/CO[C@@H]2O[C@H](COC(=O)/C=C/c3ccc(O)cc3)[C@@H](O)[C@H](O)[C@H]2O)C(O)C1 (some centres undefined),Potency,[4],inactive
CC(=O)O[C@@H]1[C@H]2[C@@H](OC(=O)c3ccccc3)[C@@H](C)C[C@]2(O)[C@H](OC(C)=O)[C@@]2(C)[C@@H]3CC(C)(C)C(=O)[C@]3(OC(C)=O)C[C@@]12C,Potency,[4],inactive
COC1C(O)C(OC2CCC3(C)C(CCC45CCC6C7(COC(=O)C7)OC4(O)C6(C)CCC35)C2)OC(C)C1OC1OC(CO)C(OC2OC(CO)C(O)C(O)C2O)C(O)C1O (centres undefined),Potency,[4],3900 nM (active)
